In PubChem BioAssay (NCI) one finds growth data, which are given here for eight molecules.

This is part of a sample that, as a whole, favours compounds with a hit. Of some 83,000 tested, about 20% had one in any assay.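 Single-dose data. Exposure time 48 hours. Values below 10 considered active.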 Values without a mark were called inactive. Active and inactive are the calls of the source.

What all share (test): NCI-60 one-dose screen, 48 h (100 = growth as untreated, 0 = no growth, -100 = all killed)
Common to all, as to conditions: 10 µM unless noted

In experiment [1] the test system is SR leukemia.
Experiment [2] relates to RPMI-8226 leukemia.
Experiment [3] has as its system OVCAR-8 ovarian.
For experiment [4], the system named is OVCAR-5 ovarian.
In experiment [5] the test system is OVCAR-4 ovarian.
Experiment [6] concerns SK-OV-3 ovarian.
The subject of experiment [7] is IGROV1 ovarian.
For experiment [8], the system named is OVCAR-3 ovarian.
For experiment [9], the system named is HS 578T breast.
Experiment [10] concerns NCI/ADR-RES ovarian.
Experiment [11] relates to T-47D breast.
For experiment [12], the system named is BT-549 breast.
Experiment [13] relates to MDA-MB-435 melanoma.
Experiment [14] concerns SW-620 colon.
In experiment [15] the test system is MCF7 breast.
For experiment [16], the system named is HCT-116 colon.
Experiment [17] concerns HCC-2998 colon.
Experiment [18] has as its system KM12 colon.

`CC1(C)CC[C@]23CC[C@]4(C)[C@H](CC[C@@H]5[C@@]6(C)CCNCC(C)(C)[C@@H]6CC[C@]54C)[C@H]2[C@H]1OC3`: the growth in experiment [1] is 4.33% (active); in experiment [2], 29.7%; in [3] it was 97.4%; in experiment [4] it was 106%; in [5], 99.8%; in experiment [6], 96.5%. Besides, the growth in [7] is 107%; in [8], 98.5%; in [9] it was 104%; in [10], 104%; in [11] it was 77.8%; in [12], 94.2%. Also, the growth in experiment [13] is 86.5%; in [14], 49.9%; in experiment [15], 91.5%; in [16] it was 55%; in experiment [17] it was 28.6%; in experiment [18], 81.4%.

Take `COc1cc(OC)c2c(=O)c3c(CC=C(C)C)cc(OC)c(O)c3oc2c1`: the growth in [1] is 53.2%; in [2], 81.7%; in experiment [3], 88.6%; in [4], 96.2%; in [5], 98.5%; in experiment [6], 96.6%. Moreover, the growth in [7] is 91.7%; in experiment [8], 92.8%; in [9] it was 88.7%; in experiment [10] it was 78.8%; in experiment [11], 57.7%; in experiment [12] it was 77.5%. Besides, the growth in experiment [13] is 53.9%; in experiment [14], 99.7%; in [15], 78.5%; in experiment [16], 81.6%; in experiment [17] it was 106%; in experiment [18], 66.4%.

As to `O=[N+]([O-])c1ccccc1Nc1ccc2ccccc2c1`, the growth was 88.1% in [1]; 82.7% in [2]; 88.6% in experiment [3]; 113% in experiment [4]; 88% in experiment [5]; 84.7% in experiment [6]. The growth was 87% in [7]; 96.3% in experiment [8]; 72.5% in [9]; 105% in [10]; 91.1% in experiment [11]; 84.8% in [12]. The growth in experiment [13] is 99%; in [14], 83.8%; in experiment [15], 74.9%; in [16] it was 82.9%; in experiment [17] it was 105%; in experiment [18] it was 99.4%.

`COCCn1cc(-c2csc(-c3c[nH]c4ccc(F)cc34)n2)c2cccnc21`: the growth in [1] was 9.53% (active); in experiment [2], 21.4%; in [3], 34%; in experiment [4], 60.9%; in [5] it was 37.6%; in [6], 49.7%. The growth in experiment [7] is 42%; in experiment [8] it was 15.2%; in experiment [9], 52.2%; in [10] it was 7.39% (active); in experiment [11], 2.36% (active); in [12], 7.07% (active). The growth in experiment [13] is 5.02% (active); in experiment [14], 18.8%; in experiment [15], 11.8%; in experiment [16], 22.2%; in experiment [17], 27.6%; in [18], 8.29% (active).

With `O=c1cc(CP(=O)(O)O)c2cc(O)c(-c3ccccc3)cc2o1`, the growth in [1] was 95.2%; in experiment [2] it was 99.2%; in experiment [3], 101%; in experiment [4], 101%; in [5], 98.5%; in experiment [6] it was 102%. Also, the growth in [7] is 104%; in experiment [8], 108%; in [9] it was 101%; in experiment [10], 102%; in [11] it was 101%; in experiment [12], 108%. Besides, the growth was 99.2% in [13]; 98.3% in [14]; 96.9% in experiment [15]; 108% in [16]; 102% in [17]; 105% in experiment [18].

Turning to `C=C(c1ccc(C(=O)O)c(F)c1)c1cc2c(cc1C)C(C)(C)CCC2(C)C`, the growth in experiment [1] was 86.8%; in [2], 43.1%; in experiment [3], 90.8%; in experiment [4], 101%; in experiment [5], 80.9%; in [6], 84.8%. The growth in experiment [7] was 98%; in [8], 90.8%; in experiment [9] it was 59.6%; in [10], 79.5%; in experiment [11], 78.5%; in experiment [12], 91.7%. For the same molecule, the growth in experiment [13] is 89.3%; in experiment [14] it was 97.6%; in experiment [15], 62.1%; in experiment [16] it was 79.5%; in [17], 89.9%; in [18], 69.2%.

With `CNC(=O)c1cc(Oc2ccc3c(c2)sc2nc(-c4ccc(NC(=O)[C@@H](NC(=O)OC)C(C)C)cc4)cn23)ccn1`, the growth in experiment [1] is 66.1%; in [2], 30.3%; in experiment [3], 34.9%; in experiment [4] it was 117%; in experiment [5], 66.4%; in experiment [6], 98%. Also, the growth in [7] was 82.2%; in experiment [8], 63.3%; in [9] it was 81.6%; in experiment [10], 65.1%; in experiment [11], 8.68% (active); in [12] it was 14.2%. For the same molecule, the growth in [13] is 38.5%; in experiment [14], 84.3%; in experiment [15], 51.6%; in [16], 55%; in experiment [17], 93.4%; in experiment [18] it was 32.8%.

`CCn1cc(Cc2cc(C(=O)Nc3cc4cc(OC)c(OC)cc4c(C)n3)ccc2Cl)cn1`: the growth in experiment [1] was 10%; in experiment [2] it was 29.6%; in experiment [3] it was 34.6%; in experiment [4], 103%; in [5], 58.2%; in experiment [6], 57.9%. Moreover, the growth in experiment [7] is 69.5%; in experiment [8], 38%; in experiment [9], 49.5%; in experiment [10], 22.5%; in experiment [11] it was 19.8%; in experiment [12], 17.3%. Also, the growth was 2.12% (active) in experiment [13]; 38.3% in experiment [14]; 18.5% in experiment [15]; 10.3% in [16]; 65.1% in experiment [17]; 37.7% in [18].
